We go through 51 compounds from PubChem BioAssay (NCATS).

Inconclusive results are not listed. Activity calls are given as the source filed them. Unless noted, calls follow the shape of the dose curve; as a rule, active = well fitted curve in the direction sought with a large enough effect; inconclusive = small, poorly fitted or top-dose-only effect, or another doubt; inactive = no such curve, though single readings can be large; an effect the other way counts as inactive or inconclusive. Peptide text beside a SMILES is read from it.

The nature of assay [1]: S16 Schwann cell viability assay (CellTiter-Glo assay) (AID 624031). Also: nearly all actives have a fitted effect of over 70% in size. The gist of the method: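 Following overnight culture in 10% FBS DMEM, parental S16 rat Schwann cells are dosed for 24 h at 37 °C. Viability is read as CellTiter-Glo luminescence and expressed as % activity relative to DMSO (0%) and no-cell wells.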
In general terms: ATP-based viability assays read luminescence as a measure of living cells.

A short description of assay [2]: S16 Schwann cell PMP22 intronic element firefly luciferase assay (AID 624032). Also: nearly all actives have a fitted effect of over 30% in size. The gist of the method:
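Luciferase reporter of PMP22 intronic-element expression in stably transfected S16 rat Schwann cells, read by ONE-Glo luminescence after 24 h compound exposure at 37 C. Activity scaled between DMSO (0%) and positive-control PTC124; concentration-effect curves quality-classified.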

Assay [3] in a line: S16 Schwann cell PMP22 intronic element beta-lactamase assay (AID 624044; calls by dose curve; also: nearly all actives have a fitted effect of over 15% in size). An outline of the steps: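 Rat S16 Schwann cells with beta-Lac driven by a PMP22 intronic element, compound-treated 24 h at 37 °C. LiveBLAzer FRET B/G read: 460 nm normalized to potassium clavulanate vs DMSO; 535 nm FRET as viability; concentration-effect curves classified.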
Potency is read from the fitted curve at half-maximal effect.

On to `C=C(c1ccc(C(=O)O)cc1)c1cc2c(cc1C)C(C)(C)CCC2(C)C`, for which the Potency entry in assay [1] is “inactive”.
Consider `CC(C)[C@H](N)C(=O)OCCOCn1cnc2c(=O)[nH]c(N)nc21`, for which the Potency result in assay [1] and in assay [2] was “inactive” throughout.
In the case of `CCCOc1ccc2nc(NC(=O)OC)[nH]c2c1`, the Potency result in assay [1] and in assay [2] was “inactive” in each case.
In the case of `Nc1cc(C(Cl)=C(Cl)Cl)c(S(N)(=O)=O)cc1S(N)(=O)=O`, the Potency result in assay [1] and in assay [2] was “inactive” throughout.
As for `CN(C)C(=O)COC(=O)Cc1ccc(OC(=O)c2ccc(N=C(N)N)cc2)cc1`, the Potency result in assay [1] and in assay [2] was “inactive” in each case.
For the compound `O=C(NCCO[N+](=O)[O-])c1cccnc1`, in assay [1], the Potency entry was “inactive”.
Consider `C=CCc1cc(OC)c(O)c(C(=O)NCCO)c1`, for which the Potency entry in assay [1] and in assay [2] was “inactive” each time.
Consider `Cc1cc(=O)oc2cc(O)ccc12`, for which the Potency entry in assay [1] and in assay [2] was “inactive” in each case.
In the case of `COC(=O)C1=C(C)NC(C)=C(C(=O)OCCCN2CCC(c3ccccc3)(c3ccccc3)CC2)C1c1cccc([N+](=O)[O-])c1` (stereo unspecified), the Potency is 16.1 µM (active) in assay [1] and 10.2 µM (active) in assay [2].
As to `Cc1cc2c(s1)Nc1ccccc1N=C2N1CCN(C)CC1`, the Potency result in assay [1] and in assay [2] was “inactive” each time.
Turning to `COCCCOc1ccnc(CS(=O)c2nc3ccccc3[nH]2)c1C` (stereo unspecified), in assay [1], the Potency entry was “inactive”.
For `COc1ccc(C2(C#N)CCC(C(=O)O)CC2)cc1OC1CCCC1` (stereo unspecified), the Potency entry in assay [1] and in assay [2] was “inactive” each time.
With `Cc1c(C(=O)NN2CCCCC2)nn(-c2ccc(Cl)cc2Cl)c1-c1ccc(Cl)cc1`, the Potency entry in assay [1] is “inactive”. The Potency in assay [2] is 18.1 µM (active).
In the same order, the values of `COC(=O)[C@H](Cc1ccccc1)NC(=O)[C@@H](N)CC(=O)O` (H-Asp-Phe-OMe) are “inactive” and “inactive”.
In the same order, the values of `CC(S)C(=O)NCC(=O)O` (stereo unspecified) are “inactive” and “inactive”.
The corresponding values for `CN(C)c1ccc2nc3ccc(=[N+](C)C)cc-3sc2c1` are 4.05 µM (active) and “inactive”.
Consider `CN1C(C(=O)Nc2ccccn2)=C(O)c2sccc2S1(=O)=O`, for which the Potency entry in assay [1] and in assay [2] was “inactive” in each case.
As to `CN(C)CCc1c[nH]c2ccc(Cn3cncn3)cc12`, the Potency entry in assay [1] and in assay [2] was “inactive” each time.
In the case of `N=C(N=C(N)N)N1CCOCC1`, the Potency entry in assay [1] and in assay [2] was “inactive” each time.
For the compound `O=C(O)CCNC(=O)c1ccc(N=Nc2ccc(O)c(C(=O)O)c2)cc1`, the Potency entry in assay [1] and in assay [2] was “inactive” in each case.
Consider `CCCc1cc(=O)[nH]c(=S)[nH]1`, for which the Potency entry in assay [1] and in assay [2] was “inactive” each time.
As to `CC(=O)Nc1ccc(O)cc1`, in assay [1], the Potency result is “inactive”.
As to `N=C(N)c1ccc2cc(OC(=O)c3ccc(N=C(N)N)cc3)ccc2c1`, the Potency entry in assay [1] and in assay [2] was “inactive” in each case.
In the case of `CCC(C)(Oc1ccc(C2(c3ccc(OC(C)(CC)C(=O)O)cc3)CCCCC2)cc1)C(=O)O` (stereo unspecified), in assay [1], the Potency entry was “inactive”.
On to `O=C(O)c1cc(=O)c2c(OCC(O)COc3cccc4oc(C(=O)O)cc(=O)c34)cccc2o1`, for which the Potency entry in assay [1] and in assay [2] was “inactive” throughout.
As for `O=C(O)c1cccc(-c2noc(-c3ccccc3F)n2)c1`, the Potency entry in assay [1] and in assay [2] was “inactive” in each case.
With `O=C(NC(Cc1cc(=O)[nH]c2ccccc12)C(=O)O)c1ccc(Cl)cc1` (stereo unspecified), the Potency entry in assay [1] and in assay [2] was “inactive” in each case.
For the compound `Cc1cc(C2CCCCC2)n(O)c(=O)c1`, in assay [1], the Potency result was “inactive”. The Potency in assay [2] was 1.55 µM (active).
`COc1cc(OC)c(C(=O)CCCN2CCCC2)c(OC)c1`: the Potency entry in assay [1] and in assay [2] was “inactive” in each case.
With `CCN(CC)CCOc1ccc(Cc2ccccc2)cc1`, the Potency entry in assay [1] and in assay [2] was “inactive” in each case.
Turning to `C[Se]CCC(N)C(=O)O` (stereo unspecified), the Potency result in assay [1], in assay [2] and in assay [3] was “inactive” each time.
Take `C[C@]12CCC(=O)C=C1CC[C@@H]1[C@H]2[C@@H](O)C[C@@]2(C)[C@H]1CC[C@]2(O)C(=O)CO`: the Potency result in assay [1], in assay [2] and in assay [3] was “inactive” in each case.
With `NS(=O)(=O)c1cc(C(=O)O)c(NCc2ccco2)cc1Cl`, the Potency result in assay [1], in assay [2] and in assay [3] was “inactive” each time.
Consider `CC1=C(C)C(=O)C(C(CCCCCC(=O)O)c2ccccc2)=C(C)C1=O` (stereo unspecified), for which the Potency result in assay [1], in assay [2] and in assay [3] was “inactive” each time.
Consider `Cc1ncc([N+](=O)[O-])n1CC(C)O` (stereo unspecified), for which the Potency entry in assay [1] and in assay [2] was “inactive” each time.
For the compound `Nc1ccc(S(N)(=O)=O)cc1`, the Potency entry in assay [1], in assay [2] and in assay [3] was “inactive” throughout.
For the compound `CC[C@]1(O)C[C@H]2CN(CCc3c([nH]c4ccccc34)[C@@](C(=O)OC)(c3cc4c(cc3OC)N(C=O)[C@H]3[C@@](O)(C(=O)OC)[C@H](OC(C)=O)[C@]5(CC)C=CCN6CC[C@]43[C@@H]65)C2)C1`, in assay [1], the Potency result is “inactive”. Also, the results for the Potency in assay [2] and in assay [3] were 0.0907 µM (active) and 0.282 µM (active), respectively.
Regarding `CCOC(=O)c1c(C)n(C)c2ccc(O)cc12`, the Potency entry in assay [1], in assay [2] and in assay [3] was “inactive” in each case.
For `c1ccc2[nH]c(-c3cscn3)nc2c1`, the Potency result in assay [1], in assay [2] and in assay [3] was “inactive” throughout.
In the case of `CCOc1cc(CC(=O)N[C@@H](CC(C)C)c2ccccc2N2CCCCC2)ccc1C(=O)O`, the Potency result in assay [1], in assay [2] and in assay [3] was “inactive” each time.
With `CC1(C)CCC(C)(C)c2cc(NC(=O)c3ccc(C(=O)O)cc3)ccc21`, the Potency result in assay [1] and in assay [3] was “inactive” in each case. The Potency in assay [2] was 0.114 µM (active).
On to `CCCCCCCCCCCCCCCCCCCCCCO`, for which the Potency result in assay [1], in assay [2] and in assay [3] was “inactive” throughout.
`O=c1oc2cc(O)ccc2s1`: the Potency entry in assay [1], in assay [2] and in assay [3] was “inactive” each time.
For the compound `N[C@@H](Cc1cc(I)c(Oc2cc(I)c(O)c(I)c2)c(I)c1)C(=O)O`, the Potency result in assay [1], in assay [2] and in assay [3] was “inactive” in each case.
With `Cn1c(NCCN(CCO)CCCc2ccc([N+](=O)[O-])cc2)cc(=O)n(C)c1=O`, the Potency entry in assay [1] and in assay [2] was “inactive” in each case.
As for `COc1c2occc2cc2ccc(=O)oc12`, the Potency result in assay [1], in assay [2] and in assay [3] was “inactive” in each case.
Turning to `CCCCCCCCOc1ccccc1C(=O)Nc1ccc(C(=O)OCC[N+](C)(CC)CC)cc1`, the Potency result in assay [1], in assay [2] and in assay [3] was “inactive” throughout.
In the case of `CC(C)(S)[C@@H](N)C(=O)O`, the Potency entry in assay [1], in assay [2] and in assay [3] was “inactive” in each case.
With `CS(=O)(=O)OCCCCOS(C)(=O)=O`, the Potency result in assay [1], in assay [2] and in assay [3] was “inactive” each time.
Take `O=P(O)(O)C(O)(Cn1ccnc1)P(=O)(O)O`: the Potency result in assay [1], in assay [2] and in assay [3] was “inactive” throughout.
For the compound `CCc1nc(N)nc(N)c1-c1ccc(Cl)cc1`, the Potency entry in assay [1] and in assay [2] was “inactive” in each case. Further, in assay [3], the Potency was 9.99 µM (active).
